From PubChem BioAssay (Tox21)
Results filed as inconclusive are left out. Calls of active or inactive are those of the source. Calls come from the whole dose curve; as a rule, active = well fitted curve in the direction sought with a large enough effect in the repeat runs; inconclusive = weak or mixed curves; inactive = no such curve, though single readings can be large; an effect the other way counts as inactive or inconclusive. Where a SMILES comes first, the peptide text is derived from it.

Tests used:
[1] = qHTS RealTime-Glo MT Cell Viability Assay in HEK293 cells - 32 hour (AID 1224868); note: nearly all actives have a fitted effect of over 50% in size; note: potency is the fitted concentration of half-maximal effect; for activity change, negative = cytotoxic: top concentration of the series differs between compounds
How it was run: (§1)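 Viability tracked continuously by luminescence as live cells reduce a prosubstrate for NanoLuc; HEK293 cells preincubated 5 h, compound-treated at 37 C, and read at 0, 8, 16, 24, 32 and 40 h.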

[2] = A CellTox Green Cytotoxicity Assay to monitor cytotoxicity in HEK293 cells - 0 hour (AID 1224869); note: nearly all actives have a fitted effect of over 50% in size
How it was run: (§2)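 Dead-cell fluorescence measured kinetically: asymmetric cyanine dye, HEK293, 600 cells/well, 5 h settle, 23 nL cpd/DMSO, 37 C, reads 0–40 h every 8 h.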

[3] = qHTS RealTime-Glo MT Cell Viability Assay in HepG2 cells - 40 hour (AID 1224870); note: nearly all actives have a fitted effect of over 50% in size
How it was run: (§3)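 HepG2 cells (600/well) mixed with RealTime-Glo MT reagent, settled 5 h at 37 C/5% CO2 before compound addition. Nonlytic NanoLuc luminescence from viable-cell prosubstrate reduction read repeatedly during 40 h treatment at 37 C.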

[4] = A CellTox Green Cytotoxicity Assay to monitor cytotoxicity in HEK293 cells - 40 hour (AID 1224871); note: nearly all actives have a fitted effect of over 45% in size
How it was run: as §2

[5] = qHTS RealTime-Glo MT Cell Viability Assay in HEK293 cells - 16 hour (AID 1224872); note: nearly all actives have a fitted effect of over 50% in size; note: potency is the fitted concentration of half-maximal effect; for activity change, negative = cytotoxicity: top concentration of the series differs between compounds
How it was run: as §1

[6] = qHTS RealTime-Glo MT Cell Viability Assay in HepG2 cells - 8 hour (AID 1224873); note: nearly all actives have a fitted effect of over 55% in size
How it was run: as §3

[7] = qHTS RealTime-Glo MT Cell Viability Assay in HEK293 cells - 40 hour (AID 1224874); conditions: RealTime-Glo luminescence; max response: stronger effect = lower value; note: nearly all actives have a fitted effect of over 50% in size; note: potency is the fitted concentration of half-maximal effect
How it was run: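 600 HEK293 cells per well, dispensed already mixed with RealTime-Glo MT reagents. Compound dosing came 5 h later. The same wells were read for luminescence at 0, 8, 16, 24, 32 and 40 h of exposure at 37 C.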

[8] = A CellTox Green Cytotoxicity Assay to monitor cytotoxicity in HEK293 cells - 24 hour (AID 1224875); note: series mostly up to about 77 µM; nearly all actives have a fitted effect of over 45% in size
How it was run: as §2

[9] = A CellTox Green Cytotoxicity Assay to monitor cytotoxicity in HepG2 cells - 16 hour (AID 1224876); note: nearly all actives have a fitted effect of over 45% in size
How it was run: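 First, HepG2 cells (600/well) mixed with reagent were plated; second, after 5 h at 37 C they received compounds via pintool; third, fluorescence was measured at 0 h through 40 h at 8 h intervals.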

[10] = qHTS RealTime-Glo MT Cell Viability Assay in HepG2 cells - 32 hour (AID 1224877); note: nearly all actives have a fitted effect of over 55% in size
How it was run: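 Viability was tracked continuously by NanoLuc luminescence from prosubstrate reduced by living HepG2 cells, at successive time points over 40 h of compound exposure. Cells with reagent were preincubated 5 h at 37 °C before compound addition.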
% is set by controls: 0 for no effect and ±100 for the full control effect.

CO[Si](CCCn1c(=O)n(CCC[Si](OC)(OC)OC)c(=O)n(CCC[Si](OC)(OC)OC)c1=O)(OC)OC
inactive: Potency [1] | Potency [2] | outcome [3] | Potency [4] | Potency [5] | outcome [6] | max response [7] 1.02% | Potency [8] | Potency [9] | outcome [10]

CC(=O)N[C@@H](CO)C(=O)N[C@@H](CC(=O)O)C(=O)N[C@@H](CCCCN)C(=O)N1CCC[C@H]1C(=O)O (Ac-SDKP-OH)
inactive: Potency [1] | Potency [2] | outcome [3] | Potency [4] | Potency [5] | outcome [6] | max response [7] 3.58% | Potency [8] | Potency [9] | outcome [10]

CC(C)OC(=O)OCOP(=O)(CO[C@H](C)Cn1cnc2c(N)ncnc21)OCOC(=O)OC(C)C
inactive: Potency [1] | Potency [2] | outcome [3] | Potency [4] | Potency [5] | outcome [6] | max response [7] 2.48% | Potency [8] | Potency [9] | outcome [10]

CCCCCCCCCCCCCCCCCC#N
inactive: Potency [1] | Potency [2] | outcome [3] | Potency [4] | Potency [5] | outcome [6] | max response [7] -5.42% | Potency [8] | outcome [10]

OC[C@H]1O[C@@H](O[C@@H]2[C@@H](CO)O[C@](O)(CO)[C@H]2O)[C@H](O)[C@@H](O)[C@H]1O
inactive: Potency [1] | Potency [2] | outcome [3] | Potency [4] | Potency [5] | outcome [6] | max response [7] 1.5% | Potency [8] | Potency [9] | outcome [10]

O=C1NC(c2ccccc2)(c2ccccc2)C(=O)N1COP(=O)(O)O
inactive: Potency [1] | Potency [2] | outcome [3] | Potency [4] | Potency [5] | outcome [6] | max response [7] -5.37% | Potency [8] | Potency [9] | outcome [10]

COc1c2occc2c(OC)c2c(=O)cc(C)oc12
inactive: Potency [2] | outcome [3] | Potency [4] | outcome [6] | Potency [8] | Potency [9] | outcome [10]
active: Potency [1] 9.52 µM | Potency [5] 9.52 µM | Potency [7] 9.52 µM

OCCN1CCOCC1
inactive: Potency [1] | Potency [2] | outcome [3] | Potency [4] | Potency [5] | outcome [6] | max response [7] 2.9% | Potency [8] | Potency [9] | outcome [10]

COC(=O)c1cc(Cl)cc(Cl)c1
inactive: Potency [1] | Potency [2] | outcome [3] | Potency [4] | Potency [5] | outcome [6] | max response [7] -0.635% | Potency [8] | Potency [9] | outcome [10]

N[C@@H](Cc1ccc(O)cc1)C(=O)O
inactive: activity change, negative = cytotoxic [1] -0.171% [at 6.97 µM] | cytotoxicity [2] 1.14% [at 6.97 µM] | activity change, negative = cytotoxic [3] 1.47% [at 6.97 µM] | cytotoxicity increase [4] -0.009% [at 6.97 µM] | activity change, negative = cytotoxicity [5] 0.747% [at 6.97 µM] | viability change, negative = cytotoxic [6] 0.728% [at 6.97 µM] | max response [7] -1.3% | activity change [8] 2.02% [at 6.97 µM, stronger effect = higher value] | cytotoxicity increase [9] -12.3% [at 6.97 µM] | activity change, negative = cytotoxic [10] -0.0666% [at 6.97 µM]

CC(=O)CC(=O)OC(C)(C)C
inactive: Potency [1] | Potency [2] | outcome [3] | Potency [4] | Potency [5] | outcome [6] | max response [7] 1.26% | Potency [8] | Potency [9] | outcome [10]

C=CC/C=C/C
inactive: Potency [1] | Potency [2] | outcome [3] | Potency [4] | Potency [5] | outcome [6] | Potency [8] | Potency [9] | outcome [10]

CCCCCC(C)O (configuration not stated)
inactive: Potency [1] | Potency [2] | outcome [3] | Potency [4] | Potency [5] | outcome [6] | max response [7] 6.06% | Potency [8] | Potency [9] | outcome [10]

CC1=C(C(=O)O)N2C(=O)[C@@H](NC(=O)[C@H](N)c3ccccc3)[C@H]2SC1
inactive: Potency [1] | Potency [2] | outcome [3] | Potency [4] | Potency [5] | outcome [6] | max response [7] 0.975% | Potency [8] | Potency [9] | outcome [10]

CCC(C)OC(C)CC (configuration not stated)
inactive: Potency [1] | Potency [2] | outcome [3] | Potency [4] | Potency [5] | outcome [6] | max response [7] -6.97% | Potency [8] | Potency [9] | outcome [10]

CC1(C)[C@H]2CC[C@](C)(C2)[C@H]1O
inactive: Potency [1] | Potency [2] | outcome [3] | Potency [4] | Potency [5] | outcome [6] | max response [7] -1.99% | Potency [8] | Potency [9] | outcome [10]

N[C@@H](CSCCCO)C(=O)O
inactive: activity change, negative = cytotoxic [1] 3.39% [at 15.8 µM] | cytotoxicity [2] -3.9% [at 15.8 µM] | activity change, negative = cytotoxic [3] 1.41% [at 15.8 µM] | cytotoxicity increase [4] -5.88% [at 15.8 µM] | activity change, negative = cytotoxicity [5] 2.66% [at 15.8 µM] | viability change, negative = cytotoxic [6] 1.95% [at 15.8 µM] | max response [7] 2.4% | activity change [8] 1.71% [at 15.8 µM, stronger effect = higher value] | cytotoxicity increase [9] -15.5% [at 15.8 µM] | activity change, negative = cytotoxic [10] 2.25% [at 15.8 µM]

CCC(=O)Oc1ccc2c(c1)CC[C@@H]1[C@@H]2CC[C@@]2(C)[C@H]1C[C@@H](OC(=O)CC)[C@@H]2OC(=O)CC
inactive: Potency [1] | Potency [2] | outcome [3] | Potency [4] | Potency [5] | outcome [6] | max response [7] -0.818% | Potency [8] | outcome [10]

CO/N=C(/C(=O)N[C@@H]1C(=O)N2C(C(=O)[O-])=C(C[n+]3ccn4ncccc43)CS[C@H]12)c1nsc(N)n1
inactive: Potency [1] | Potency [2] | outcome [3] | Potency [4] | Potency [5] | outcome [6] | max response [7] 6.83% | Potency [8] | Potency [9] | outcome [10]
